Many of the other results were omitted from the sample, so hits are more common in it than they were.
EZH2 inh: blocks human EZH2/PRC2 H3K27 methylation. Q15910. DELFIA TRF, 1 h. inhibition, % at 12.5 µM. hit rate 0.35% among 57,000. AID 651548;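 active = mean inhibition of replicates at least 50% and every single replicate also reaching 50%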;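 also: dimethyl H3K27 on biotinylated H3 21-44 peptide detected by antibody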
Target sequence (Q15910 whole entry, looked up): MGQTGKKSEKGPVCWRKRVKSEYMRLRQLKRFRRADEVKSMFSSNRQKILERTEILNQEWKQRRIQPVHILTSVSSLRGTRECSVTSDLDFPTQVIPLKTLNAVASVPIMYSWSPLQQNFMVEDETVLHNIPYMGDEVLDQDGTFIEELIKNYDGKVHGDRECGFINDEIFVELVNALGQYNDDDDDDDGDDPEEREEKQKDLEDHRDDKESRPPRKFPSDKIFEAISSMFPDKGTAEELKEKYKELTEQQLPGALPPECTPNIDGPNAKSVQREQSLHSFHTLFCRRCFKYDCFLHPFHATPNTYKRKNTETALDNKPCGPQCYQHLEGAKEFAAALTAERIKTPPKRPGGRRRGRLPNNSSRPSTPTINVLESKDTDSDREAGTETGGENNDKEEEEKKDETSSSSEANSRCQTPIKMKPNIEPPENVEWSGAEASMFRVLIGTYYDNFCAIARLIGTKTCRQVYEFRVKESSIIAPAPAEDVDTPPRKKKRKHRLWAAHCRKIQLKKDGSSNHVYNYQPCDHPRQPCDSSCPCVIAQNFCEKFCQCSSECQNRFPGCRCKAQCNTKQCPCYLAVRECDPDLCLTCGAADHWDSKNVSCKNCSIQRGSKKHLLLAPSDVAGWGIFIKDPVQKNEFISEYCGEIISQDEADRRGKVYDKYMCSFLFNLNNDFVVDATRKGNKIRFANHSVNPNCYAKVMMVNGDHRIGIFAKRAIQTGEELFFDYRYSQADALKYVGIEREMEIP
Hits are given with their value; i = inactive.

SMILES	EZH2 inh
Cc1cc(CSc2cc(C)c(Cl)cc2C)no1	56
CN(C(=S)SCc1ccccc1)c1ccccc1	66
COc1ccc(S(=O)(=O)N(C)CC(=O)Nc2cccc(Cl)c2C)cc1C	i
Cc1cc(C)c(NC(=O)CN(C)S(=O)(=O)c2ccc3ccccc3c2)c(C)c1	i
O=C(CCSc1nnc(-c2ccccc2)o1)Nc1ccc(F)cc1	i
O=C1C(=O)N(CCCn2ccnc2)C(c2ccccc2)C1C(=O)c1cccs1 (stereo unspecified)	i
CCOc1ccc(NC(=O)C(C)Sc2nc3ccccc3s2)cc1 (stereo unspecified)	i
Cc1ccc(C(=O)Nc2ccccc2C(=O)N2CCCC2)cc1S(=O)(=O)N1CCOCC1	i
C=CCOC(=O)[C@H]1[C@@H]2C(=O)O[C@@H](c3ccccc3)[C@@H](c3ccccc3)N2[C@@H](c2ccc(OCCOC(=O)[C@@H]3C[C@@H]4C(=O)N5CCC[C@H]5C(=O)N4[C@@H]3c3cccc(OCCO)c3)cc2)[C@]12C(=O)Nc1ccc(I)cc12	i
O=C1/C(=C/c2ccc(N3CCOCC3)cc2)CCC1C1CCCC1 (stereo unspecified)	i
Oc1ccc([C@@H]2Oc3cc(O)cc(O)c3C[C@@H]2O)cc1	89
COc1ccc(NC(=O)CN(C)S(=O)(=O)c2ccc(F)cc2)cc1OC	i
CN(C)S(=O)(=O)N(CC(=O)O)c1ccccc1	i
O=C(O)CCCCCCC(=O)Nc1ccc(C2CC(CSc3nc(-c4ccccc4)c(-c4ccccc4)o3)OC(c3ccccc3)O2)cc1 (stereo unspecified)	92
COc1ccc(C(=O)Nc2ccc(CN3C(=O)[C@]4(O[C@H](CC(=O)N5Cc6ccccc6C[C@H]5CO)[C@@H]([Si](C)(C)c5ccc(OC)cc5)[C@@H]4C)c4ccccc43)cc2)cc1	i
COc1ccc(C2CC(=O)c3c(O)cc(O[C@@H]4O[C@H](CO[C@@H]5O[C@@H](C)[C@H](O)[C@@H](O)[C@H]5O)[C@@H](O)[C@H](O)[C@H]4O)cc3O2)cc1 (stereo partly specified)	i
COc1ccc(S(=O)(=O)N2CCOCC2)cc1C(=O)NCCN1CCOCC1	i
O=C(CSc1n[nH]c(-c2ccco2)n1)Nc1ccc(F)cc1	i
CN1C(=O)C(O)(CC(=O)c2ccco2)c2cc(Cl)ccc21 (stereo unspecified)	i
C[C@@H]1CN([C@H](C)CO)C(=O)c2cc(NS(=O)(=O)c3cccs3)ccc2O[C@@H]1CN(C)Cc1ccc(-c2ccccc2)cc1	54
COC(=O)C1=CO[C@@H](O[C@@H]2O[C@H](CO)[C@@H](O)[C@H](O)[C@H]2O)[C@@H]2[C@@H](C)[C@@H](O)[C@@H](OC(=O)/C=C/c3ccc(O)c(O)c3)[C@H]12	i
CC1(OC(=O)/C=C/c2ccccc2)CC(O)C2C=COC(OC3OC(CO)C(O)C(O)C3O)C21 (stereo unspecified)	i
Cc1cc2c(cc1O[C@@H]1O[C@H](CO[C@@H]3OC[C@@H](O)[C@H](O)[C@H]3O)[C@@H](O)[C@H](O)[C@H]1O)C(=O)c1ccccc1C2=O	i
COc1ccc(S(=O)(=O)N(C)CC(=O)Nc2ccc(I)cc2)cc1OC	i
CC(C)(C)c1cc(C(F)(F)F)c(C#N)c(SCC(=O)Nc2sc3c(c2C#N)CCCC3)n1	i
SMILES	EZH2 inh
O=C(O)CCCCCC(=O)N/N=C/c1ccc(N(c2ccccc2)c2ccccc2)cc1	61
O=C1c2c(O)cc(O)cc2OC(c2ccc(O)cc2)C1C1C(=O)c2c(O)cc(O)cc2OC1c1ccc(O)cc1 (stereo unspecified)	i
CCC(Sc1nnc(-c2ccc([N+](=O)[O-])cc2)n1C)C(=O)Nc1ccc(Cl)cc1 (stereo unspecified)	i
COc1ccc(CCN=C2CCc3ccccc3N2)cc1OC	i
CC1(C)CC[C@]2(C(=O)O[C@@H]3O[C@H](CO)[C@@H](O)[C@H](O)[C@H]3O)CC[C@]3(C)C(=CCC4[C@@]5(C)CC[C@H](O[C@@H]6O[C@H](C(=O)O)[C@@H](O)[C@H](O)[C@H]6O)[C@@](C)(CO)C5CC[C@]43C)C2C1 (stereo partly specified)	i
O=C(CCCCC(=O)N/N=C/c1ccc(O)c(O)c1O)NO	76.0
C=C[C@H]1[C@H](O[C@@H]2O[C@H](CO)[C@@H](O)[C@H](O)[C@H]2O)OC=C(C(=O)OC)[C@H]1C[C@@H]1N[C@H](C(=O)O)Cc2c1[nH]c1ccccc21	97.5
COc1cc(C2OC[C@@H]3[C@@H](c4cc(OC)c(O)c(OC)c4)OC[C@H]23)cc(OC)c1O (stereo partly specified)	i
CC(=O)c1cccc(-n2c(CCC(=O)O)ccc2-c2ccc(Br)cc2)c1	i
Cn1c(=O)c2c(nc(NCc3cccnc3)n2Cc2cccc(Br)c2)n(C)c1=O	i
O=C(CCCCCC(=O)N/N=C/c1ccc(O)cc1O)NO	i
O=C(O)CCCCCC(=O)N/N=C/c1ccccc1	i
Cn1c(=O)n(C)c2cc(CNCc3cccnc3)ccc21	i
O=C(O)C12CC3CC(C1)CC(n1ncc(NCc4ccc(F)cc4)c(Cl)c1=O)(C3)C2	i
Cc1ccc(C(=O)Nc2ccc(OCC(=O)O)cc2)cc1C	i
Cc1cc(N2CCCC2)ccc1/C=C(/C#N)c1ccc(F)cc1	i
CCN(CC(=O)Nc1c(C)cc(C)cc1C)S(=O)(=O)c1ccc2ccccc2c1	i
Cc1nnc(SCC(=O)Nc2ccc(Cl)c(C)c2)s1	i
CCCCCCCC/C=C/CCCCCCCC(=O)NCCc1ccc(O)c(O)c1	68
CC(=O)c1c(C)n(-c2ccc(C)cc2)c2ccc(OC(=O)CN3C(=O)c4ccccc4C3=O)cc12	i
CN(CC(=O)Nc1cccc(I)c1)S(=O)(=O)c1ccc(Cl)cc1	52.5
CCOC(=O)c1c(NC(=O)C2CC(c3cccc(Br)c3)=NO2)sc(C(=O)OC)c1C (stereo unspecified)	i
CC(=O)c1c(C)oc2ccc(N(C(=O)c3ccncc3)S(=O)(=O)c3ccc(F)cc3C)cc12	i
O=c1c(OC2OC(CO)C(O)C(O)C2OC2OC(CO)C(O)C(O)C2O)c(-c2ccc(O)cc2)oc2cc(O)cc(O)c12 (stereo unspecified)	87
COc1ccc(-c2nc(SCC(=O)Nc3ccc(Cl)cc3)[nH]c(=O)c2C#N)cc1	i
SMILES	EZH2 inh
O=C(NO)c1cccc(C(=O)N/N=C/c2cc(Br)cc(Br)c2O)c1	i
Cc1cc(Oc2ccccc2)nc(SCCOc2ccccc2)n1	51.9
O=C(CNS(=O)(=O)c1cc(Cl)ccc1Cl)Nc1ccc2c(c1)OCCO2	i
CCOC(=O)c1c(NC(=O)CN2C(=O)c3ccccc3S2(=O)=O)sc2c1CCCC2	i
Cc1cccc(CSc2nc3c(c(=O)[nH]2)C(C(C)C)C2=C(CC(C)(C)CC2=O)N3)c1 (stereo unspecified)	i
Cc1ccc(S(=O)(=O)NN2C(=O)S/C(=C/c3ccccc3)C2=S)cc1	i
Cc1cc(N(CC(=O)Nc2ccccc2C(=O)N2CCCC2)S(C)(=O)=O)ccc1Br	i
COc1cc(O)cc2c1C(=O)OC(C)C2 (stereo unspecified)	i
COC(=O)C1=CO[C@@H](O[C@@H]2O[C@H](CO)[C@@H](O)[C@H](O)[C@H]2O)[C@@H]2[C@@H]3CN4CCc5c([nH]c6ccccc56)[C@]4(C[C@H]12)O3	51.8
COc1cccc2c(=O)c(CCC(=O)O)c(C)[nH]c12	i
O=C1CCCc2c1n(CCN(Cc1ccccc1)Cc1ccccc1)c1ccc(Cl)cc21	i
O=C(NO)c1cccc(C(=O)N/N=C/c2ccc(O)cc2O)c1	i
CCn1c(SCC(=O)Nc2cccc(C(F)(F)F)c2)nnc1-c1c[nH]c2ccccc12	i
CC1OC(OCC2OC(Oc3c(-c4ccc(O)c(O)c4)oc4cc(O)cc(O)c4c3=O)C(O)C(O)C2O)C(O)C(O)C1O (stereo unspecified)	i
O=C(NO)c1cccc(C(=O)N/N=C/c2cccc(O)c2O)c1	78.5
CC(=O)c1cccc(NC(=O)CSc2nc(-c3ccccc3)c(-c3ccccc3)o2)c1	i
N#CCN(CC#N)C(=O)C(Sc1ccccc1)c1ccccc1 (stereo unspecified)	i
CC(=O)c1c(O)cc(O[C@@H]2O[C@H](CO)[C@@H](O)[C@H](O)[C@H]2O)cc1O	94
C/C=C1\[C@H](O[C@@H]2O[C@H](CO)[C@@H](O)[C@H](O)[C@H]2O)OC=C(C(=O)OC)[C@H]1CC(=O)OC	i
C[C@H](CO)N1C[C@H](C)[C@H](CN(C)Cc2cccc(F)c2)Oc2cc(C#CC3CC3)ccc2S1(=O)=O	84
Cc1ccccc1Cn1ccc(NC(=O)c2nn3c(c2Cl)NC(c2ccccc2)CC3C(F)(F)F)n1 (stereo unspecified)	i
COc1ccc(-c2nnc(SCC(=O)c3ccc(-c4ccccc4)cc3)o2)cc1OC	i

Compound activity as filed in PubChem BioAssay.
